Here are results for 40 compounds from ChEMBL document CHEMBL1157539, “Thousands of chemical starting points for antimalarial lead identification” (Nature, 2010).

For this experiment, the system named is HepG2. Description: GSK_TCMDC: Percent inhibition of human HepG2 cell line. Test compounds present at 10uM. The class given is functional.
For the compound `O=C(NC(=S)Nc1cc(C(F)(F)F)cc(C(F)(F)F)c1)c1ccc(Cl)cc1`, the Inhibition – broadly, the percentage by which the read-out fell short of the control – amounted to 31%. The same measure for `O=C(Nc1ccc(-c2cncc(NCCCN3CCCC3)c2)cc1)c1ccccc1`: 0%; for `CC(C)(CNC(=O)[C@H]1CCCCN1)c1nc(-c2ccc(Cl)c(O)c2)c(-c2ccncc2)[nH]1.Cl`: 6%; for `CC(C)COc1ccc(Cl)cc1Cc1nc(-c2nc3ccc(CN4CCCC4)cc3[nH]2)co1.Cl`: 50%.

In turn, `O=C(/C=C/c1ccc(Cl)c(Cl)c1)NCCCCCN1CCC(NC(=O)Nc2cccc(Cl)c2Cl)CC1` came in with an Inhibition of 99%.

`CN1CCCc2cc(NC(=O)C=Cc3ccc(-c4ccc(F)cc4F)o3)ccc2C1.O=C(O)C(F)(F)F` came in with an Inhibition of 5%. The same measure for `Cc1cccc(Cn2c(Cc3ccccc3)nnc2Sc2ccc([N+](=O)[O-])c(C#N)c2)c1`: 17%. As to `COc1ccc2c(=NN=Cc3ccc(OC)c4ccccc34)cc(C)[nH]c2c1`, the Inhibition worked out at 3%. `Cc1ccc(NC(=S)NC2CCN(CCCCCNC(=O)/C=C/c3ccc(Cl)c(Cl)c3)CC2)cc1Cl` had an Inhibition of 45%.

The compound `O=C(Cc1ccccc1)NC1CCN(c2ccnc3cc(Cl)ccc23)C1.O=C(O)C(F)(F)F` (stereo not given) gave an Inhibition of 6%. The value for `CN(CCCNCc1cccc2ccccc12)CCCNCc1cccc2ccccc12.Cl` was 93%. The same measure for `Cn1cncc1C(=O)Nc1cccc(-c2cccc(-c3nc4cc(C(F)(F)F)ccc4[nH]3)c2)c1`: 38%. The same measure for `COc1cccc(-c2ccc(NC(=O)C3CCCN(Cc4cccc(OC)c4O)C3)cc2)c1` (stereo not given): 13%; for `N=C(N)NC(=O)Nc1cc(Cl)c(Br)c(Cl)c1`: 6%; for `CC(CN(C)C)C(=O)Nc1ccc(-c2cccc(-c3nc4cc(C(F)(F)F)ccc4[nH]3)c2)cc1` (stereo not given): 30%.

`COc1c(CNCCCCCCNCc2c(OC)c(OC)c3ccccc3c2OC)c(OC)c2ccccc2c1OC.CS(=O)(=O)O` registered an Inhibition of 100%. The same measure for `COCCNCc1cccc(-c2ccc(CNC3CCN(Cc4ccccc4)CC3)cc2)c1.O=C(O)C(F)(F)F`: 34%. The value for `COc1ccc(N2C(N)=NC(N)=NC2(C)C)cc1.Cl` was 0%; that for `Cc1cc(NCCC(=O)NCCOc2ccccc2)nc(NCc2ccccc2C)n1.O=C(O)C(F)(F)F` was 17%. The same measure for `Cc1ccc(-c2cc(C(=O)Nc3ccc(S(=O)(=O)N(C)Cc4ccccc4)cc3)[nH]n2)c(O)c1`: 34%; for `CC(C)CNC(=O)c1cncc(-c2cccc(CNC3Cc4ccccc4C3)c2)c1.O=C(O)C(F)(F)F`: 4%. In the case of `Cc1[nH]c2ccccc2c1C=NNc1nc(=Nc2ccccc2)[nH]c(=Nc2ccccc2)[nH]1`, the Inhibition is 3%. The value for `CN(C)CC(=O)Nc1ccc(Nc2nccc(NCC(O)c3ccccc3)n2)cc1` (stereo not given) was 0%; that for `CCNC(=O)N1CCc2ccc(Oc3nc(NCc4ccccc4OC)ncc3C)cc2CC1.O=C(O)C(F)(F)F` was 0%. The value for `Cc1cccc2nc(-c3cccc(-c4cccc(CNC(C)C)c4)c3)[nH]c12.O=C(O)C(F)(F)F` was 29%; that for `Cc1cc(N(C)C)nc(Nc2ccc(NC(=O)c3c(F)cccc3F)cc2)n1` was 50%; that for `O=C(Nc1ccnc(N2CC3CC2CN3Cc2cccc(O)c2)c1)c1ccc(F)cc1.O=C(O)C(F)(F)F` (stereo not given) was 2%.

In the case of `Cl.O=C(C=Cc1ccc(F)cc1)NC1CCC(CCN2CCc3ccc(-c4cnccn4)cc3CC2)CC1` (stereo not given), the Inhibition is reported as 32%. The value for `CN1CCC(NC(=O)c2cccc(Nc3cc(Nc4cccc(Br)c4)ncn3)c2)CC1` was 25%; that for `Cc1ccc(-c2nc3cc(C(=O)NC4CCN(Cc5ccccc5)CC4)ccc3[nH]2)cc1` was 20%.

`Oc1c(Br)cc2oc3c(c2c1CNCc1ccccc1)CCCC3` registered an Inhibition of 0%. The same measure for `COc1ccc2c(=NN=Cc3ccccc3F)cc(C)[nH]c2c1`: 4%. For `Cc1[nH]c(C)c(-c2ccc(CCc3cccc(C(F)(F)F)c3)nc2)c(=O)c1Cl`, the Inhibition is on record as 28%. The value for `Cl.O=C(NC1CCC(CCN2Cc3cccc(F)c3C2)CC1)c1cccc(-c2cccnc2)c1` (stereo not given) was 16%; that for `CCCCOP(=O)(COc1ccc(CCN(CC(O)COc2cccc3[nH]c4ccccc4c23)CC(O)COc2cccc3[nH]c4ccccc4c23)cc1)C1CCCCC1` (stereo not given) was 7%. The value for `Oc1cccc(CNCCCN(Cc2ccccc2)c2ccccc2)c1` was 7%; that for `Cc1cc2nc(-c3cc(-c4cccc(NS(C)(=O)=O)c4)cnc3N)[nH]c2cc1C` was 43%; that for `O=C(Nc1cccc(-c2ccc(-c3nc4cc(F)ccc4[nH]3)cc2)c1)Nc1ccc(F)c(F)c1F` was 53%. The value for `CSc1ccc(CN2CCC(NC(=O)c3ccc(-c4cccc(Cl)c4)s3)CC2)cc1.O=C(O)C(F)(F)F` was 75%. As to `O=c1cc(NCCC(CNCCc2ccccc2)NCc2cc(Br)cc(Br)c2)[nH]c2ccccc12` (stereo not given), the Inhibition worked out at 3%.
